Reference: PubChem BioAssay AID1159580 (chemical genetic matrix, 2015)
The whole screen tested about 5,500 compounds, of which about 2,000 (36%) were called active. Not shown: some 18% with an inconclusive outcome. Rule as the data show it: active = normalized growth mostly below about 0.91 (no sharp cut-off); inconclusive = no clear call, values can overlap the other calls; inactive = mostly above about 0.92. This is one part of the list.

Assay: chemical genetic growth profiling, strain panel (AID 1159580);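 also: tested at 20 µM; growth read once vehicle control cultures reached saturation at 30 °C; 1 = growth at the plate median or of vehicle wells; lower values mean less growth of the strain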
Details: growth OD
[1] = S. cerevisiae deletion strains, locus YHR030C, strain SLT2, active compounds read low
[2] = S. cerevisiae deletion strains, locus YJL187C, strain SWE1, active compounds read low

Measured: normalized growth

O=[N+]([O-])c1ccc(C(O)C(O)CO)cc1 (configuration not stated)
inactive: S. cerevisiae deletion strains, locus YAL013W, strain DEP1, active compounds read low 0.974 | S. cerevisiae deletion strains, locus YBR229C, strain ROT2, active compounds read low 0.981 | S. cerevisiae deletion strains, locus YDL101C, strain DUN1, active compounds read low 1.01 | S. cerevisiae deletion strains, locus YDR150W, strain NUM1, active compounds read low 1 | S. cerevisiae deletion strains, locus YEL061C, strain CIN8, active compounds read low 1 | S. cerevisiae deletion strains, locus YGR078C, strain PAC10, active compounds read low 0.996 | [1] 1.07 | S. cerevisiae deletion strains, locus YHR087W, strain rtc3, active compounds read low 0.958 | [2] 0.993 | S. cerevisiae deletion strains, locus YJR043C, strain POL32, active compounds read low 0.987 | S. cerevisiae deletion strains, locus YJR075W, strain HOC1, active compounds read low 0.988 | S. cerevisiae deletion strains, locus YLR039C, strain RIC1, active compounds read low 0.974 | S. cerevisiae deletion strains, locus YLR058C, strain SHM2 (second series), active compounds read low 0.988 | S. cerevisiae deletion strains, locus YLR085C, strain ARP6, active compounds read low 0.986 | S. cerevisiae deletion strains, locus YLR262C, strain YPT6, active compounds read low 0.963 | S. cerevisiae deletion strains, locus YML094W, strain GIM5, active compounds read low 0.99 | S. cerevisiae deletion strains, locus YMR219W, strain ESC1, active compounds read low 0.994 | S. cerevisiae deletion strains, locus YMR263W, strain SAP30, active compounds read low 1 | S. cerevisiae deletion strains, locus YMR307W, strain GAS1, active compounds read low 0.959 | S. cerevisiae deletion strains, locus YNL153C, strain GIM3, active compounds read low 0.987 | S. cerevisiae deletion strains, locus YNL298W, strain CLA4 (second series), active compounds read low 0.961 | S. cerevisiae deletion strains, locus YNL322C, strain KRE1, active compounds read low 0.996 | S. cerevisiae deletion strains, locus YNR030W, strain Alg12, active compounds read low 0.983 | S. cerevisiae deletion strains, locus YPL055C, strain LGE1, active compounds read low 0.971 | S. cerevisiae deletion strains, locus YPL241C, strain CIN2, active compounds read low 1 | S. cerevisiae deletion strains, locus YPR135W, strain CTF4, active compounds read low 1.02 | S. cerevisiae strains, strain wild type, active compounds read low 0.979

COP(=S)(OC)Oc1ccc(Sc2ccc(OP(=S)(OC)OC)cc2)cc1
inactive: S. cerevisiae deletion strains, locus YAL021C, strain ccr4, active compounds read low 1 | S. cerevisiae deletion strains, locus YAL026C, strain drs2, active compounds read low 1 | S. cerevisiae deletion strains, locus YAL030W, strain snc1, active compounds read low 0.999 | S. cerevisiae deletion strains, locus YBL061C, strain skt5, active compounds read low 1.01 | S. cerevisiae deletion strains, locus YBR009C, strain hhf1, active compounds read low 1.01 | S. cerevisiae deletion strains, locus YBR023C, strain chs3, active compounds read low 1.01 | S. cerevisiae deletion strains, locus YBR171W, strain sec66, active compounds read low 0.992 | S. cerevisiae deletion strains, locus YBR231C, strain swc5, active compounds read low 1 | S. cerevisiae deletion strains, locus YBR279W, strain paf1, active compounds read low 1.01 | S. cerevisiae deletion strains, locus YCL011C, strain gbp2, active compounds read low 1 | S. cerevisiae deletion strains, locus YCL016C, strain dcc1, active compounds read low 1.01 | S. cerevisiae deletion strains, locus YCL061C, strain MRC1, active compounds read low 1.01 | S. cerevisiae deletion strains, locus YCL069W, strain vba3, active compounds read low 1.01 | S. cerevisiae deletion strains, locus YCR088W, strain abp1, active compounds read low 0.994 | S. cerevisiae deletion strains, locus YDL005C, strain med2, active compounds read low 0.998 | S. cerevisiae deletion strains, locus YDL040C, strain nat1, active compounds read low 1 | S. cerevisiae deletion strains, locus YDR001C, strain nth1, active compounds read low 1.01 | S. cerevisiae deletion strains, locus YDR069C, strain doa4, active compounds read low 1.02 | S. cerevisiae deletion strains, locus YDR137W, strain rgp1, active compounds read low 1.02 | S. cerevisiae deletion strains, locus YDR159W, strain sac3, active compounds read low 0.994 | S. cerevisiae deletion strains, locus YDR195W, strain ref2 0.976 | S. cerevisiae deletion strains, locus YDR297W, strain sur2, active compounds read low 1 | S. cerevisiae deletion strains, locus YDR334W, strain swr1, active compounds read low 1.01 | S. cerevisiae deletion strains, locus YDR335W, strain msn5, active compounds read low 1.01 | S. cerevisiae deletion strains, locus YDR392W, strain spt3, active compounds read low 0.993 | S. cerevisiae deletion strains, locus YEL003W, strain gim4, active compounds read low 1.01 | S. cerevisiae deletion strains, locus YEL037C, strain rad23, active compounds read low 1 | S. cerevisiae deletion strains, locus YEL061C, strain CIN8 (second series), active compounds read low 1 | S. cerevisiae deletion strains, locus YER015W, strain faa2, active compounds read low 1 | S. cerevisiae deletion strains, locus YER016W, strain bim1, active compounds read low 1 | S. cerevisiae deletion strains, locus YER111C, strain swi4, active compounds read low 1 | S. cerevisiae deletion strains, locus YER155C, strain BEM2 (second series), active compounds read low 1 | S. cerevisiae deletion strains, locus YFR010W, strain ubp6, active compounds read low 1.01 | S. cerevisiae deletion strains, locus YGL167C, strain pmr1, active compounds read low 0.998 | S. cerevisiae deletion strains, locus YGL173C, strain kem1, active compounds read low 1 | S. cerevisiae deletion strains, locus YGL227W, strain vid30, active compounds read low 1 | S. cerevisiae deletion strains, locus YGL240W, strain doc1, active compounds read low 0.999 | S. cerevisiae deletion strains, locus YGL253W, strain hxk2, active compounds read low 1 | S. cerevisiae deletion strains, locus YHR013C, strain ard1, active compounds read low 0.986 | S. cerevisiae deletion strains, locus YHR027C, strain rpn1, active compounds read low 1.01 | [1] 0.973 | S. cerevisiae deletion strains, locus YHR079C, strain IRE1, active compounds read low 1.01 | S. cerevisiae deletion strains, locus YHR142W, strain chs7, active compounds read low 1.01 | S. cerevisiae deletion strains, locus YJL092W, strain hpr5, active compounds read low 1 | S. cerevisiae deletion strains, locus YJL095W, strain BCK1 (second series), active compounds read low 1 | S. cerevisiae deletion strains, locus YJL095W, strain BCK1, active compounds read low 0.999 | S. cerevisiae deletion strains, locus YJL115W, strain asf1, active compounds read low 1 | S. cerevisiae deletion strains, locus YJL129C, strain trk1, active compounds read low 1.02 | S. cerevisiae deletion strains, locus YJL154C, strain vps35, active compounds read low 1.01 | S. cerevisiae deletion strains, locus YJL164C, strain tpk1, active compounds read low 1.02 | S. cerevisiae deletion strains, locus YJL166W, strain qcr8, active compounds read low 1.01 | [2] 1.01 | S. cerevisiae deletion strains, locus YJR066W, strain TOR1, active compounds read low 0.946 | S. cerevisiae deletion strains, locus YKL160W, strain elf1, active compounds read low 1 | S. cerevisiae deletion strains, locus YKR026C, strain gcn3, active compounds read low 1 | S. cerevisiae deletion strains, locus YKR091W, strain srl3, active compounds read low 0.997 | S. cerevisiae deletion strains, locus YLL001W, strain dnm1, active compounds read low 1 | S. cerevisiae deletion strains, locus YLL026W, active compounds read low 0.995 | S. cerevisiae deletion strains, locus YLL041C, strain sdh2, active compounds read low 1 | S. cerevisiae deletion strains, locus YLR027C, strain aat2, active compounds read low 1 | S. cerevisiae deletion strains, locus YLR113W, strain HOG1, active compounds read low 0.977 | S. cerevisiae deletion strains, locus YLR221C, strain rsa3, active compounds read low 1 | S. cerevisiae deletion strains, locus YLR258W, strain gsy2, active compounds read low 1 | S. cerevisiae deletion strains, locus YLR262C, strain YPT6 (second series), active compounds read low 1.04 | S. cerevisiae deletion strains, locus YLR320W, strain mms22, active compounds read low 0.993 | S. cerevisiae deletion strains, locus YLR342W, strain FKS1, active compounds read low 1.01 | S. cerevisiae deletion strains, locus YLR357W, strain rsc2, active compounds read low 1.01 | S. cerevisiae deletion strains, locus YLR370C, strain arc18, active compounds read low 1.01 | S. cerevisiae deletion strains, locus YLR384C, strain iki3, active compounds read low 1 | S. cerevisiae deletion strains, locus YML120C, strain ndi1, active compounds read low 1.01 | S. cerevisiae deletion strains, locus YMR058W, strain fet3, active compounds read low 1.04 | S. cerevisiae deletion strains, locus YMR125W, strain sto1, active compounds read low 1 | S. cerevisiae deletion strains, locus YMR129W, active compounds read low 1.01 | S. cerevisiae deletion strains, locus YMR205C, strain PFK2, active compounds read low 0.992 | S. cerevisiae deletion strains, locus YMR231W, strain pep5, active compounds read low 1 | S. cerevisiae deletion strains, locus YNL071W, strain lat1, active compounds read low 1.01 | S. cerevisiae deletion strains, locus YNL183C, strain NPR1, active compounds read low 0.945 | S. cerevisiae deletion strains, locus YNL209W, strain ssb2, active compounds read low 1.01 | S. cerevisiae deletion strains, locus YNL248C, strain rpa49, active compounds read low 1 | S. cerevisiae deletion strains, locus YNL322C, strain KRE1 (second series), active compounds read low 1 | S. cerevisiae deletion strains, locus YNR049C, strain mso1, active compounds read low 1.01 | S. cerevisiae deletion strains, locus YOR001W, strain rrp6, active compounds read low 1 | S. cerevisiae deletion strains, locus YOR070C, strain gyp1, active compounds read low 1.01 | S. cerevisiae deletion strains, locus YOR080W, strain dia2, active compounds read low 1 | S. cerevisiae deletion strains, locus YOR083W, strain WHI5, active compounds read low 1.01 | S. cerevisiae deletion strains, locus YOR106W, strain vam3, active compounds read low 0.999 | S. cerevisiae deletion strains, locus YOR231W, strain MKK1, active compounds read low 0.984 | S. cerevisiae deletion strains, locus YOR265W, strain rbl2, active compounds read low 1.02 | S. cerevisiae deletion strains, locus YOR270C, strain vph1, active compounds read low 1.03 | S. cerevisiae deletion strains, locus YOR290C, strain snf2, active compounds read low 1 | S. cerevisiae deletion strains, locus YPL051W, strain arl3, active compounds read low 1.01 | S. cerevisiae deletion strains, locus YPL078C, strain atp4, active compounds read low 1.01 | S. cerevisiae deletion strains, locus YPL106C, strain sse1, active compounds read low 1.03 | S. cerevisiae deletion strains, locus YPL240C, strain hsp82, active compounds read low 1 | S. cerevisiae deletion strains, locus YPL256C, strain CLN2, active compounds read low 1.03
